Measurements as given in PubChem BioAssay (NCATS).
Results filed as inconclusive are left out. Calls of active or inactive are those of the source. Unless noted, the call rests on the fitted dose curve; in most records, active means well fitted curve in the direction sought with a large enough effect; inconclusive means small, poorly fitted or top-dose-only effect, or another doubt; inactive means no such curve, though single readings can be large; an effect the other way counts as inactive or inconclusive.

Tests used:
[1] = target: T1, Hexokinase-4 (Homo sapiens) + Glucokinase regulatory protein (Homo sapiens) (UniProt P35557+Q14397); test: qHTS assay for inhibitors of recombinant human GCK-GKRP interaction: Diaphorase-coupled assay (AID 743205)
T1 sequence (P35557 whole entry, looked up): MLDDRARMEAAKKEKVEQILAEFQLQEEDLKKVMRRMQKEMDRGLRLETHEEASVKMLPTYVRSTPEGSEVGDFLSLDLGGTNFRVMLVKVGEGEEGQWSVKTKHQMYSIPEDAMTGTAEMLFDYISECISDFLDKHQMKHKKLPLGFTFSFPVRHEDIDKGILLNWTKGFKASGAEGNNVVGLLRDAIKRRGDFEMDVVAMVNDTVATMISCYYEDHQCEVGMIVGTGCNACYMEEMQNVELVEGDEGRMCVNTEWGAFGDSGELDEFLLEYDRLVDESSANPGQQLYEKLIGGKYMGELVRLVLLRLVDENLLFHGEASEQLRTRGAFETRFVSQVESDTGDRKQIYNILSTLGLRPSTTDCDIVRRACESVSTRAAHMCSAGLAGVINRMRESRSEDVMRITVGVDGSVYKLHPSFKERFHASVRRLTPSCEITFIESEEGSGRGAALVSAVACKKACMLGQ
T1 sequence (Q14397 whole entry, looked up): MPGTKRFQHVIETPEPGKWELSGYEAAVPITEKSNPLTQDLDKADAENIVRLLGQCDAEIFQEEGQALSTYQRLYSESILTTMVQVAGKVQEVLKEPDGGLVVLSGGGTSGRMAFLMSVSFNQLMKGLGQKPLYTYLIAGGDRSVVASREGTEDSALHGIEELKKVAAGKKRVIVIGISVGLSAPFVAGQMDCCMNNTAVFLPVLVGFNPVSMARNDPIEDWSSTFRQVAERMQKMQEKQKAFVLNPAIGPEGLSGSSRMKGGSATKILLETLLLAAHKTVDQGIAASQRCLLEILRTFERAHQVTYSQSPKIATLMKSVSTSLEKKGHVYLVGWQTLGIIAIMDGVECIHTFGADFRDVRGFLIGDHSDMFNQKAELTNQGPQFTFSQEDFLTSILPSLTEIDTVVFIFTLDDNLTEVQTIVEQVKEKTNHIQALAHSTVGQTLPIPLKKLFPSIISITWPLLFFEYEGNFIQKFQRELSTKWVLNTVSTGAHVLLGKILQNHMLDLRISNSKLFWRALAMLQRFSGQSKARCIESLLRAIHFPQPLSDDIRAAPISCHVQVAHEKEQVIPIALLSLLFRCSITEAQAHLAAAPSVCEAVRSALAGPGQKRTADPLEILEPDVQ
How it was run: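 Inhibitors of the GCK–GKRP complex relieve GKRP suppression of GCK, detected through a G6PDH–diaphorase cascade reducing resazurin. Human GST-GCK and FLAG-GKRP are used at 10 nM with 5 mM glucose and 0.4 mM ATP.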

[2] = target: T1, Hexokinase-4 (Homo sapiens) + Glucokinase regulatory protein (Homo sapiens); test: qHTS assay for inhibitors of recombinant human GCK-GKRP interaction: ADP-Glo assay (AID 743206);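 further: plate controls were DMSO plus enzyme for no effect and no enzyme for full effect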
How it was run: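 Pin-transferred compounds meet a 15 nM GST-GCK/15 nM FLAG-GKRP/2 uM S6P mix (dispense concentrations). ATP is then added to 0.4 mM final with 5 mM glucose, and the reaction runs 60 min at room temperature. ADP is quantified luminescently.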

[3] = target: T1, Hexokinase-4 (Homo sapiens) + Glucokinase regulatory protein (Homo sapiens); test: qHTS assay for inhibitors of recombinant human GCK-GKRP interaction: HTRF assay (AID 743207);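 further: 0% = DMSO with GCK present and -100% = DMSO wells lacking GCK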
How it was run: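 Steps: dispense GCK–GKRP complex (5 nM each, GST- and FLAG-tagged) with 2 uM S6P; pin in compounds; add XL665/Eu-cryptate-labelled antibodies; incubate 60 min at room temperature; read time-resolved FRET at 665 and 615 nm.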

[4] = qHTS Assay for Identifying Gametocytocidal Compounds (AID 743244); further: potency means the concentration at half of the fitted maximal effect;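 on max response: on the % scale 0 is the no-effect control and ±100 the full control effect; actives lower the fluorescent signal which means gametocytes are killed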; details: P. falciparum 3D7 stage III-V gametocytes, alamarBlue, 72 h; max response: stronger effect = lower value
How it was run: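 P. falciparum 3D7 stage III–V gametocytes (20,000 cells/well) were exposed to compounds for 72 h at 37 °C, 5% CO2. AlamarBlue was then added for 24 h; decreased resorufin fluorescence (Ex 525/Em 598 nm) indicated loss of viability.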

[5] = qHTS profiling for inhibitors of Plasmodium falciparum (3D7) proliferation (AID 743322);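 further: infected erythrocytes exposed to compound for 72 h before lysis; 100% = DMSO vehicle wells and 0% = 0.29 µM artemisinin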; details: P. falciparum 3D7 proliferation; at 28.7 µM (top of the series)
How it was run: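 Parasite DNA was quantified by SYBR Green I fluorescence (ex 485, em 535 nm) after overnight lysis in saponin/Triton buffer at room temperature. Cultures at 0.3% parasitemia and 2.5% hematocrit were first exposed to compound for 72 h at 37 C; signals were normalised to artemisinin (0.29 uM) and vehicle wells.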

[6] = qHTS profiling for inhibitors of Plasmodium falciparum (DD2) proliferation (AID 743323; call rule not given here); details: lower = more inhibition; at 28.7 µM (top of the series)
How it was run: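 Parasite proliferation measured via DNA-dye fluorescence, as uninfected erythrocytes lack DNA. Cultures at 0.3% parasitemia and 2.5% hematocrit incubated 72 h with compound; signal scaled between vehicle and 0.29 uM artemisinin wells.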

[7] = qHTS profiling for inhibitors of Plasmodium falciparum (HB3) proliferation (AID 743324); details: Plasmodium falciparum HB3 blood-stage proliferation; at 28.7 µM (top of the series);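 further: 100% = DMSO vehicle wells and 0% = artemisinin-treated control wells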
How it was run: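 SYBR Green fluorescence (485 ex/535 em) of lysed cultures, incubated overnight at room temperature in the dark, quantifies parasite DNA. Infected erythrocytes at 0.3% parasitemia and 2.5% hematocrit were exposed 72 h; values normalized to DMSO and 0.29 uM artemisinin controls.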

Cn1c(=O)c2[nH]c(C3CCCC3)nc2n(C)c1=O
inactive: Potency [1] | Potency [2] | Potency [3] | max response [4] 9.69%

NC(=O)c1cc[n+](CC2=C(C(=O)O)N3C(=O)[C@@H](NC(=O)[C@@H](c4ccccc4)S(=O)(=O)[O-])[C@H]3SC2)cc1
inactive: Potency [1] | Potency [2] | Potency [3] | max response [4] 7.28%

C=CCNc1ncnc2ccc(Br)cc12
inactive: Potency [1] | Potency [2] | Potency [3] | max response [4] 27.4%

CNCCc1cnc(CCC(c2ccccc2)c2ccccc2)[nH]1
inactive: Potency [1] | Potency [2] | Potency [3]
active: Potency [4] 1.26 µM

C=CCn1c(=O)c2c(nc(-c3ccc(S(=O)(=O)O)cc3)n2C)n(C)c1=O
inactive: Potency [1] | Potency [2] | Potency [3] | max response [4] 2.53%

CCN1C(=O)C=CC1=O
inactive: Potency [1] | Potency [2] | Potency [3] | max response [4] 14.2%

Oc1ccc(Cn2cc[nH]c2=S)cc1
inactive: Potency [1] | Potency [2] | Potency [3] | max response [4] 24%

N[C@@H](Cc1ccc(F)cc1)C(=O)O
inactive: Potency [1] | Potency [2] | Potency [3] | max response [4] 19.5%

CC(C)NC[C@H](O)COc1ccc(CC(N)=O)cc1
inactive: Potency [1] | Potency [2] | Potency [3] | max response [4] 5.76%

CCCOC(=O)c1c(-c2ccccc2)nc(CC)c(C(=O)SCC)c1CCC
inactive: Potency [1] | Potency [2] | Potency [3] | max response [4] 9.8%

CCN(CC)CCCCCCCCOC(=O)c1cc(OC)c(OC)c(OC)c1
inactive: Potency [1] | Potency [2] | Potency [3] | max response [4] 31.2%

N=C(N)c1ccc(N)cc1
inactive: Potency [1] | Potency [2] | Potency [3] | max response [4] -4.7%

C[C@@]1(C2CCCC2)Cc2cc(OCC(=O)O)c(Cl)c(Cl)c2C1=O
inactive: Potency [1] | Potency [2] | Potency [3] | max response [4] 33.9%

CC1CCN=C(N)S1 (stereo not given)
inactive: Potency [1] | Potency [2] | Potency [3] | max response [4] -7.18%

COC(=O)C(C)(N)Cc1ccc(O)cc1 (stereo not given)
inactive: Potency [1] | Potency [2] | Potency [3] | max response [4] 7.17%

CC(C)(C)NCC(O)COc1cccc2[nH]c(=O)[nH]c12 (stereo not given)
inactive: Potency [1] | Potency [2] | Potency [3] | max response [4] 25.5%

C#CC(N)CCC(=O)O (stereo not given)
inactive: Potency [1] | Potency [2] | Potency [3] | max response [4] 8.18%

CNc1ncnc2c1ncn2[C@H]1C[C@H](OP(=O)(O)O)[C@@H](COP(=O)(O)O)O1
inactive: Potency [1] | Potency [2] | Potency [3] | max response [4] 21.7%

Nc1nc2[nH]c(=O)cnc2c(=O)[nH]1
inactive: Potency [1] | Potency [2] | Potency [3] | max response [4] 4%

COc1ccc2c(c1)c(CC(=O)O)c(C)n2Cc1ccc(Cl)cc1
inactive: Potency [1] | Potency [2] | Potency [3] | max response [4] -11.4%

NCCS(=O)O
inactive: Potency [1] | Potency [2] | Potency [3] | max response [4] 18%

CCSC(=N)N
inactive: Potency [1] | Potency [2] | Potency [3] | max response [4] 12.9%

CCCCOc1cc(CC2CNC(=O)N2)ccc1OC (stereo not given)
inactive: Potency [1] | Potency [2] | Potency [3] | max response [4] 22.4%

CC[N+](CC)(CC)CC(=O)Nc1c(C)cccc1C
inactive: Potency [1] | Potency [2] | Potency [3] | max response [4] 14.2%

O=[N+]([O-])c1cccc2cn[nH]c12
inactive: Potency [1] | Potency [2] | Potency [3] | max response [4] 8.31%

Cc1cccc(C)c1OCC(N)C(C)C (stereo not given)
-0.0097%: remaining proliferation (% of control), lower = more inhibition [7]
-0.0581%: activity, percent of control [6]
-0.502%: remaining parasite growth % (stronger effect = lower value) [5]

O=C1OC(=O)C2C3CCC(O3)C12 (stereo not given)
inactive: Potency [1] | Potency [3] | max response [4] 26.3%

Cc1nc(N=Nc2ccc(C(=O)O)cc2)c(COP(=O)(O)O)c(C=O)c1O
inactive: Potency [1] | Potency [3] | max response [4] 5.37%

[N-]=[N+]=Nc1ccc(C(=O)CSC[C@H](NC(=O)CC[C@H](N)C(=O)O)C(=O)NCC(=O)O)cc1
inactive: Potency [1] | Potency [3] | max response [4] 27%

Nc1ncnc2c1c(-c1ccc(Oc3ccccc3)cc1)cn2C1CCCC1
inactive: Potency [1] | Potency [3] | max response [4] 4.42%

O=c1oc(Cl)c(Cl)c2ccccc12
inactive: Potency [1] | Potency [3] | max response [4] 31%

CC(C)(C)c1cc(/C=C(\C#N)C(N)=S)cc(C(C)(C)C)c1O
inactive: Potency [1] | Potency [3]
